Screening data (PubChem)
ERK EGF block: inhibitors of EGF-stimulated ERK signaling pathway; HEK293-V1b, EGF-stimulated phospho-ERK AlphaScreen; Potency, µM (top dose mostly 11.5 µM), for inactives: at the top dose activity change, negative = inhibition, hits mostly inhibitors; 0.41% of 130,000 active; active = well fitted inhibition curve with a large enough effect;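 also: plate controls were stimulated vehicle wells for no effect and unstimulated vehicle basal for full effect; nearly all actives have a fitted effect of over 55% in size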
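Concentration-response of compounds against EGF-driven ERK phosphorylation in V1b-expressing HEK293 cells; 30 min preincubation, 5 min EGF, AlphaScreen detection; Normalized to DMSO basal and 25 nM EGF.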
Numbers without * were called inactive; [ ] = remark or other dose. The full list was thinned out, with hits kept by preference. Potency is read from the fitted curve at half-maximal effect.

SMILES	ERK EGF block
COC(=O)C1(C(=O)OC)C[C@@H]2CON=C2[C@H]1c1ccccc1	-6.1%
COc1cc2ncnc(NCCc3ccccc3)c2cc1OC	3.55µM*
O=C(c1cnccn1)N1CCC[C@@]2(CCN(c3cccc(-c4ccccc4)c3)C2)C1	0.1%
CCCOc1ncnc2c1[nH]c1ccc(OC)cc12	-12.4%[57.5 µM]
Cc1csc2ncnc(N3CCN(C(=O)Nc4ccc(OC(F)(F)F)cc4)CC3)c12	28.2µM*
O=C1C(Nc2ccc(O)cc2)=C/C(=N/S(=O)(=O)c2cccs2)c2ccccc21	17.8µM*
CC(C)(C)OC(=O)NCCCCC1=CC2=CC(=O)C(C)(OC(=O)C3CCCC3)C(=O)C2=CO1 (stereo not given)	-4.5%
CN(C)c1ccc(/C=C/c2ccc3c4ccccc4ccc3[n+]2-c2ccccc2)cc1	25.1µM*
O=C(Nc1ccccc1)N1CCCC2(CCN(C(=O)c3cc(C(F)(F)F)cc(C(F)(F)F)c3)CC2)C1	-3.9%
CCOc1ccccc1C(=O)NCCC(=O)O	-15.9%[57.5 µM]
Clc1ccccc1CN1CCN(/N=C/c2ccncc2)CC1	-4.2%
CO/N=C1\CN(c2nc3c(cc2F)c(=O)c(C(=O)O)cn3C2CC2)CC1CN (stereo not given)	-0.8%
COc1ccc(CNC(=O)Nc2cc(C)ccc2C)cc1	-5.0%
Cn1cc(/C=C2\SC(=O)N(c3ccccc3)C2=O)c2ccccc21	12.9%
COc1cccc2[nH]c3c(N4CCc5ccccc5C4)ncnc3c12	22.4µM*
CCNC1=C(Cl)C(=O)c2ccccc2C1=O	15.5%[57.5 µM]
CCc1c(C)sc(NC(=S)Nc2nc(C)cc(C)n2)c1C(=O)OC	-1.5%
Nc1ncnc2c1ncn2[C@@H]1O[C@H](C(=O)NC2CC2)[C@H](O)[C@H]1O	-5.3%
CCCCCCCCCCCCCCCC(=O)NCC(=O)O	3.7%
Cc1cnc(CNc2nc(-c3ccc(N(C)C)cc3)nc3ccccc23)cn1	19.6%
N#Cc1ccc(NC(=O)Nc2ccc(Oc3ccc(NC(=O)Nc4ccc(C#N)cc4)cc3)cc2)cc1	31.6µM*
Cn1cccc1C(=O)N1CCC[C@@]2(CCN(C(=O)Nc3cccc(F)c3)C2)C1	3.3%
COC(=O)[C@@H](NC(=O)O[C@@H]1C(=O)c2cc(Br)ccc2O[C@H]1c1ccc2c(c1)OCO2)C(C)C	-1.5%
O=[N+]([O-])c1cc(/C=N/N2CCN(c3ccccc3)CC2)ccc1Cl	5.9%
CC(C)Oc1ncnc2c1[nH]c1ccccc12	0.7%[57.5 µM]
SMILES	ERK EGF block
C[C@H](NC(=O)/C(C#N)=C/c1ccc(O)c(O)c1)c1ccccc1	10.7%
O=S(=O)(c1ccc(NC(=S)N/N=C/c2ccc(O)c(O)c2)cc1)N1CCOCC1	-4.8%[57.5 µM]
COc1ccc2[nH]c3c(NCCC4=CCCCC4)ncnc3c2c1	20µM*
CCC(=O)NCCc1cc2ccc(C)c(C)c2[nH]c1=O	3.0%
CCOC(=O)C1=C(O)C(=O)N(c2ccc(S(N)(=O)=O)cc2)C1c1ccc([N+](=O)[O-])cc1 (stereo not given)	7.1%[57.5 µM]
N#Cc1ccc(CN2CC3(CCN(C(=O)c4ccco4)CC3)C2)cc1	3.0%
c1cncc(CNc2ncncc2-c2ccc3c(c2)OCO3)c1	18.8%
Cc1ccccc1Nc1oc(-c2ccccc2)nc1-c1cccs1	0.0%
CC(C)=CCCC1(C)C=Cc2c(c(C)cc3c2[nH]c2ccccc23)O1 (stereo not given)	0.1%
COc1ccccc1/C=C/C(=O)N1CCCC1	19.0%
CCOc1ccc(NC2=C(OC)C(=O)c3ccccc3C2=O)cc1	12.6µM*
O=C1C2=C(S[C@@H]3O[C@H](CO)[C@@H](O)[C@H](O)[C@H]3O2)C(=O)c2ccccc21	7.2%
Cc1ccc2cc(CCNC(=O)c3cc4ccccc4o3)c(=O)[nH]c2c1C	31.6µM*
OC[C@H]1NC[C@H](O)[C@@H](O)[C@H]1O	-1.7%
OCCN1CCN(c2nc(NCc3ccco3)c3ccccc3n2)CC1	1.7%
COc1ccc2[nH]cc(CCNc3ncnc4ccc(-c5ccccc5C#N)cc34)c2c1	32.7%
COc1ccc2c(c1OC)C(Cc1ccccc1)N1CCc3cc4c(cc3C1C2)OCO4 (stereo not given)	-10.2%
N=c1ccn2c(n1)O[C@H]1[C@@H](O)[C@@H](CO)O[C@H]12	-31.5%
C=C(C)C(=O)/C=C/c1ccc(C(F)(F)F)cc1	-6.6%
COc1ccccc1NS(=O)(=O)c1cc(NC(C)=O)ccc1N1CCCCC1	2.0%
COc1ccccc1/C=C/C(=O)/C=C/c1ccccc1O	35.5µM*
C=C(COC)C1=CCC(C(=O)OC)(C(=O)OC)[C@@H](C[N+](=O)[O-])c2ccccc21	-11.2%
CCN(CC)CC(=O)Nc1cccc2c1C(=O)c1ccccc1C2=O	-7.6%
COC(=O)[C@@H]1C[C@H]1[C@@H](N)c1ccccc1	5.5%
Cc1ccc2cc(CCNC(=O)C(C)C)c(=O)[nH]c2c1C	-2.1%
O=S(=O)(c1ccc(Cl)c(NC(=S)N/N=C/c2ccc(O)cc2)c1)N1CCOCC1	28.2µM*
COCC(C)Nc1ccc(S(=O)(=O)N2CCCC2)cc1[N+](=O)[O-] (stereo not given)	5.6%
COc1cccc(/C=N/Nc2ncnc3c2ncn3Cc2ccccc2)c1O	12.6µM*
